One may read the inhibition as the change of the read-out against control, counted positive when it falls.

Hit rate of the full screen: of about 2,400 compounds, about 40 (2%) were called active. Not shown: some 1% with an inconclusive outcome.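 Rule for the calls: active = inhibition at or above 60%; inconclusive = inhibition from 0% up to below 60%; inactive = no inhibition observed.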 What follows is part of a selection rich in actives, with near analogues and random picks from the rest.

The experiment in a line: qHTS Assay for Small Molecule Inhibitors of Mitochondrial Division or Activators of Mitochondrial Fusion: Hit Validation in Malachite Green Assay.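 For inhibition: plate controls were DMSO wells with GTPase for no effect and protein-free buffer wells for full effect.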 The conditions noted are these: purified GTPase, malachite green phosphate release, A650; hits give high values. The source says:
The budding yeast S. cerevisiae is a powerful system to study mitochondrial fusion. Unlike other organisms, yeast cells without functional mitochondrial DNA (mtDNA) can be propagated and studied as long as they maintain a mitochondrial compartment and are provided with a fermentable carbon source. When mitochondrial fusion is blocked in yeast, mitochondrial tubules rapidly fragment and division continues unopposed. Under conditions where fusion is compromised in mammalian cells, nearly identical changes in mitochondrial structure have been observed. Thus, these findings indicate that steady state mitochondrial structure in cells is a characteristic and specific indicator of fusion activity. Mounting evidence has pointed to a connection between mitochondrial dynamics and apoptosis in mammalian cells. These studies indicate that in mammalian cells mitochondrial dynamics are more integrated into cellular processes than in yeast cells and have evolved not only to distribute the organelle but also to aid in the regulation of cellular homeostasis. Mitochondrial fusion proteins attenuate apoptosis by inhibiting the release of cytochrome c from mitochondria, in part by controlling cristae structures. Thus, small molecules that inhibit mitochondrial fusion may promote apoptosis and potentially act as novel chemotherapeutics and stimulation of apoptosis has become an attractive target of anti-cancer therapies. To identify inhibitors of mitochondrial division, we exploit the growth phenotypes of mitochondrial fusion-defective mutants. The temperature sensitive fusion alleles, such as fzo1-1 and mgm1-5, cause mitochondrial membranes to fragment in cells under non-permissive conditions and cells lose mtDNA, and are unable to grow in the presence of non-fermentable carbon source glycerol. Inhibiting mitochondrial division rescues growth. The hits were tested by the assay provider in a malachite green assay. NIH Chemical Genomics Center [NCGC] NIH Molecular Libraries Probe Production Centers Network [MLPCN] MLPCN Grant: MH081279 Assay Submitter (PI): Jodi M. Nunnari
Malachite Green Reagent Malachite Green carbinol base- Aldrich 229105 Ammonium molybdate - Sigma A7302 For 100 mL Malachite Green reagent in 1N HCl 16 mL conc. HCL + 32 mL H20 = 48 mL 4N HCl 34 mg malachite green base into 40 mL 1N HCl (10 mL 4N HCl + 30 mL H20) 1 g ammonium molybdate in 15 mL 4N HCl Mix Solutions together. Bring up to […] with H2O. Filter using a 0.2 um tissue culture filter unit (has plastic bottle attached) store at 4 masculine C. (Avoid Glassware/Plastics washed in detergent. Mix solutions in 50 mL conical vials.) For 20 uL reaction volume 1.0 uL Test Drug or DMSO: Added first to each well […]: 25 mM Hepes/Pipes pH 7.0 (H/P) 2.0 uL: 50 mM MgCl2 (final 5mM) 2.32 uL: 1 M NaCl (with contributing protein salt, Final = 150mM) 13.4 uL per reaction. Can be mixed in larger volume (Mini Master Mix) 1.6 uL: Protein 7.5 uM or Protein Freezing Buffer. (Final = 0.6uM) After Protein Added to mini Master Mix, 15ul Total Master Mix added to each well with drug. 4 uL: 500 uM GTP (Final = 100uM), Dilute with 25 mM H/P, store on ice. 20 uL Total Volume Make Master Mix: (Calculate desired reactions and add a few for multi-channel pipetting volume). Multiply the number of desired reactions by 13.4 uL for total Mini Master volume. Multiply the number of desired reactions by 1.6 uL for total Protein volume. Mix, and keep on ice until added to wells. Add 15 uL of Master Mix to each reaction well, incubate with drug for 10 min. For Positive (No Drug) controls add 15 uL Master Mix to wells with only 1 uL DMSO. Make PFB (Protein Freezing Buffer) (no Protein) Master Mix. Multiply the number of desired reactions by 13.4 uL for total Mini Master volume. Multiply the number of desired reactions by 1.6 uL for total PFB volume. Mix, and keep on ice until added to wells Add 10 uL of PFBMaster Mix to each Phosphate Standards well, and 15 uL to each negative control well with DMSO. […]
(In qHTS, concentration-response curves come from the screen itself.)
As to `C/C(=N\NC(=O)COc1ccccc1-c1ccccc1)c1ccccn1`, the inhibition was 71.6% (active).
As for `O=C(CCCN1C(=O)/C(=C/c2ccccc2)SC1=S)Nc1ccccc1O`, the entry is “inactive”; as for `Cc1ccc2c(nc3s/c(=C\c4ccc(-c5ccccc5C(=O)O)o4)c(=O)n32)c1C`, 86.5% (active).
As for `O=C1C=C(/C=C/C2C=CC=CC2)C[C@@H](c2ccc(Cl)cc2)C1` (stereo partly drawn), the entry is “inactive”; as for `CCc1ccccc1NC(=O)/C(C#N)=C/c1ccc(Sc2ccccc2)o1`, “inactive”; as for `CCCCN(CC)c1nc(-c2ccncc2)nc2ccccc12`, “inactive”.
For `CC(CNc1nc2ccccc2n2cnnc12)c1ccccc1` (stereo not drawn), the inhibition entry was “inactive”.
With `C=CCc1c(C)nc(-c2ccccc2)nc1Nc1ccc(O)cc1`, the inhibition entry was “inactive”.
To `C=CCN(c1ccccc1)S(=O)(=O)c1ccc2c(c1)NC(=O)C(C)S2` (stereo not drawn) belongs “inactive”.
To `CNC(=O)c1ccsc1NC(=O)c1ccccc1` belongs “inactive”; to `COc1ccc(C2=NOC(Cn3nc(C(=O)NCc4ccco4)cc3-c3ccccc3)C2)cc1` (stereo not drawn), “inactive”; to `CCCCc1c(C)nc2ccccc2c1SCCC#N`, 73.5% (active).
For the compound `Cc1ccc(-c2nnc(NC(=O)c3ccco3)o2)c(C)c1`, the inhibition is 74.4% (active).
With `O=C(Nc1nc(-c2cccs2)cs1)c1cccc(S(=O)(=O)N2CCCCC2)c1`, the inhibition result is “inactive”.
In the case of `COC(=O)c1sc2nc(C)nc(SCC(=O)C(C)(C)C)c2c1C`, the inhibition entry was “inactive”.
For `C=CCSc1nc(N)c(C#N)c(-c2ccc(C)cc2)c1C#N`, the inhibition result is “inactive”.
To `CC1CCc2nc3ccc(S(=O)(=O)N4CCC(C(=O)NCc5ccccc5Cl)CC4)cc3c(C(=O)O)c2C1` (stereo not drawn) belongs “inactive”.
With `COc1ccc(NC(=O)CSCC(=O)N(C)Cc2ccc(Cl)c(Cl)c2)cc1`, the inhibition result is “inactive”.
To `Cc1cc(-c2ccc(C)c(S(=O)(=O)NCc3ccc(Br)cc3)c2)on1` belongs “inactive”; to `Nc1nc(Nc2cccc(Cl)c2)nc(NCc2ccco2)c1[N+](=O)[O-]`, “inactive”.
To `CCNc1ccc(Br)cc(C(=O)/C=C/c2ccc(Cl)cc2)c1=O` belongs 100% (active); to `N#C/C(=C\c1cn[nH]c1-c1ccc(Cl)cc1)C(=O)NCc1ccccc1`, “inactive”.
To `COc1cc(/C=C2\SC(N3CCCCC3)=NC2=O)cc(OC)c1OC` belongs “inactive”; to `Nc1c(-c2ccccc2)c(CSc2nc3ccccc3[nH]2)nn1-c1ccc(Cl)cc1`, “inactive”.
For `CCOC(=O)c1sc(NC(=O)C2=COCCO2)c(C#N)c1C`, the inhibition is 100% (active).
To `O=C(Nc1nc(-c2ccncc2)cs1)C1c2ccccc2Oc2ccccc21` belongs “inactive”; to `CN(C)c1cccc(NC(=O)c2ccco2)c1`, “inactive”; to `C=C(C)Cn1c(N2CC(C)CC(C)C2)nc2c1c(=O)[nH]c(=O)n2C` (stereo not drawn), “inactive”.
Turning to `O=S(=O)(Nc1cccc2c1CCCC2)c1ccc(Cl)cc1`, the inhibition result was “inactive”.
Turning to `COc1ccc(Cl)cc1NC(=O)CN(C)C(=O)c1cc2c(F)cccc2s1`, the inhibition entry is “inactive”.
On to `Cc1ccccc1N=C(NOCc1ccccc1)c1nonc1N`, for which the inhibition result is “inactive”.
In the case of `Oc1c(I)cc(Cl)c2cccnc12`, the inhibition was 66.8% (active).
As for `CCCCCCSc1ccc([C@@H]2[C@@H]3C(=O)N(C)C(=O)[C@@H]3[C@]3(C(=O)OC)CCCCN23)cc1OC`, the entry is “inactive”.
For the compound `CCc1nnc(NC(=O)C2c3ccccc3Oc3ccccc32)s1`, the inhibition result was “inactive”.
In the case of `COc1ccc(/C(N)=N/OC(=O)C2CCC(=O)N2S(=O)(=O)c2ccc(C)cc2)cc1` (stereo not drawn), the inhibition entry is “inactive”.
To `CCCCn1c(N2CCC(Cc3ccccc3)CC2)nc2c1c(=O)[nH]c(=O)n2C` belongs “inactive”.
`CCOC(=O)c1sc(NC(=O)c2ccncc2)c(C#N)c1C`: the inhibition is 104% (active).
To `Clc1ccc(C[n+]2csc3ccccc32)cc1` belongs 71.7% (active); to `CC(Oc1cccc(Cl)c1)C(=O)Nc1cc(Cl)ccc1N1CCOCC1` (stereo not drawn), “inactive”; to `O=C(c1ccc(COc2ccc(Cl)cc2)o1)N1CCN(Cc2ccc3c(c2)OCO3)CC1`, “inactive”.
As for `COCCCNc1nc2ccccc2nc1NS(=O)(=O)c1cccc(Cl)c1`, the entry is “inactive”; as for `Cc1c(Cl)cccc1Nc1nc(N)nc(CSc2nc3ccccc3s2)n1`, “inactive”; as for `N#Cc1ccc(-c2ccccc2)nc1SCC(=O)c1cc2ccccc2oc1=O`, “inactive”.
For the compound `O=C(Nc1cc(-c2ccccc2)cs1)c1ccco1`, the inhibition result was “inactive”.
To `CCOc1ccc(C(=O)Nc2c(C(N)=O)oc3ccccc23)cc1` belongs “inactive”; to `CNC(=O)c1ccsc1NC(=O)C1CCN(S(=O)(=O)c2ccc(Cl)s2)CC1`, “inactive”; to `CN(C(=O)C(Cl)Cl)c1ccc(OC(=O)c2ccco2)cc1`, “inactive”.
On to `Cc1ccc(-n2nnnc2SCC(=O)c2cc(C)n(-c3cc(C)on3)c2C)c(C)c1`, for which the inhibition entry was “inactive”.
To `S=C(Nc1ccc(Oc2ccccc2)cc1)NC1CCCCC1` belongs “inactive”.
For `COc1ccc(/C=C/C(=O)N2CCCc3ccccc32)c(OC)c1`, the inhibition entry was “inactive”.
As for `CS/C(=N\S(=O)(=O)c1cccs1)Nc1ccc(Br)cc1F`, the inhibition entry was “inactive”.
`COc1cccc(COc2ccc3c(C)cc(=O)oc3c2)c1`: the inhibition entry is “inactive”.
For `COc1ccc(Br)cc1/C=C/C(=O)Nc1ccc(C)cc1`, the inhibition result is “inactive”.
